# DT40 TDP1 CPT – growth inhibition of DT40 Tdp1-/-;hTDP1 cells with camptothecin (screen for TDP1 inhibitors); chicken DT40 Tdp1-/-;hTDP1 cells + 20 nM CPT, ATP luminescence, 48 h; Potency, µM (top dose mostly 46.2 µM), most hits filed as inhibitors; hit rate 12% among 420,000; AID 686979; further: nearly all actives have a fitted effect of over 55% in size
#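 Chicken DT40 Tdp1-/- cells stably complemented with human TDP1 were seeded at 400 cells/well in medium containing 20 nM camptothecin, exposed to pin-transferred compounds, and grown at 37 °C for at least 48 hr. Viability was read as ATP luminescence.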
# HT1080-NT tox – kills 2HG-producing HT-1080-NT fibrosarcoma cells; HT-1080-NT fibrosarcoma viability, CellTiter-Glo ATP luminescence, 48 h; Potency, µM (series often up to 46.1 µM), hits mostly cytotoxic; hit rate 1.6% among 360,000;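 further: NT is the 2HG producing partner of a matched IDH1 knockdown line; nearly all actives have a fitted effect of over 55% in size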
#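 HT-1080-NT fibrosarcoma cells (2HG-overproducing), 750 cells/well in RPMI with 5% FBS, dosed after 2 h and incubated 48 h at 37C. CellTiter-Glo luminescence normalized to DMSO and no-cell wells; concentration-response curves fitted and classed.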
# IL-1B inflam inh – inhibitors of inflammasome signaling (IL-1 beta secretion); THP-1 LPS/ATP IL-1B secretion, AlphaLISA, 16 h; active compounds read low; activity change, % at 57.5 µM; hit rate 4.7% among 360,000; AID 743279; in the data active means activity change below about -50%; inconclusive means mostly about -30% to -49%
#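 Secreted IL-1B measured by AlphaLISA bead assay after 16 h compound exposure of THP-1 cells; compounds (final up to 57.5 uM) added 1 h before LPS (250 ng/mL) and ATP (1.25 mM) stimulation; lower signal means less secretion.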
# ELG1 repair inh – ELG1-dependent DNA repair inhibition | AID 504467 | Potency, µM (doses to about 46.1 µM), most hits filed as inhibitors | HEK293T ELG1-luciferase reporter, luminescence, 16 h; DNA damage induced by 5-fluorouridine | hit rate 2.3% among 330,000; further: nearly all actives have a fitted effect of over 55% in size
#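 Overnight (16 hr) co-exposure of 2,000 cells/well to 5-fluorouridine and compound at 37 °C preceded detection. Luciferase was quantified via ONE-Glo luminescence; loss of signal denotes inhibition.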
# TDP1 cell noCPT – qHTS for Inhibitors of human tyrosyl-DNA phosphodiesterase 1 (TDP1): qHTS in cells in absence of CPT | DT40 Tdp1-/- hTDP1 cells, no CPT, ATP luminescence, 48 h | Potency, µM (highest dose often 46.2 µM), actives largely listed as inhibitors | hit rate 15% among 420,000 | AID 686978, 2013; further: nearly all actives have a fitted effect of over 55% in size
#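 Seeded 400 DT40-hTDP1 cells/well (vehicle DMSO, no 20 nM CPT); pinned compounds; ≥48 hr at 37 °C; CellTiter-Glo luminescence as viability measure.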
# HT1080 IDH1KD tx – HT-1080 IDH1 knockdown cell toxicity (counter line). hit rate 2% among 360,000. Potency, µM (series often up to 46.1 µM), usual class: cytotoxic. HT-1080 IDH1 knockdown viability, ATP luminescence, 48 h
#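 Viability of IDH1-knockdown HT-1080 fibrosarcoma cells was assessed by CellTiter-Glo after 48 h at 37 °C with titrated compound; concentration-effect curves were classified by fit quality and response size.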
# A number is an active result; i = inactive; ? = inconclusive; nt = not tested or not shown; [ ] = remark or other dose. This is a sample that favours compounds with a hit; in the whole collection about 19% have one here. Unless noted, the call rests on the fitted dose curve; in most records, active means well fitted curve in the direction sought with a large enough effect; inconclusive means small, poorly fitted or top-dose-only effect, or another doubt; inactive means no such curve, though single readings can be large; an effect the other way counts as inactive or inconclusive.
SMILES,DT40 TDP1 CPT,HT1080-NT tox,IL-1B inflam inh,ELG1 repair inh,TDP1 cell noCPT,HT1080 IDH1KD tx
O=C(/C=C/c1ccco1)Nc1ccc(Cl)c(-c2nc3cc(Cl)ccc3o2)c1,?,nt,nt,nt,26µM,nt
O=C(Nc1ccc2c(c1)OCCO2)c1ccccc1Cl,i,i,i,nt,i,i
Cc1ccc(OC(C)C(=O)N2CCN(CCc3ccccn3)CC2)cc1C (stereo unspecified),i,nt,nt,nt,i,nt
COC(=O)C1=C(c2ccccc2)c2ccccc2S(=O)(=O)N1CC(=O)Nc1ccc(F)c(F)c1,i,nt,nt,nt,?,nt
Cc1ccc(C(=O)CSc2nnc3ccc4ccccc4n23)cc1,?,nt,nt,nt,16µM,nt
CCc1nc(N2CCCCC2C)c2oc3ccccc3c2n1 (stereo unspecified),29µM,?,i,nt,26µM,?
COc1cc(C(=O)CCN2CCC(c3ccccc3)C2)cc(OC)c1OC (stereo unspecified),4.61µM,i,-104.8,i,5.8µM,i
COc1cccc(-c2c(-c3cc(OC)cc(OC)c3)n(C)c3ccc(-c4cnc(N5CCOCC5)nc4)cc23)c1,13µM,?,i,i,23µM,i
Cc1cc(NC(=O)c2cc(-c3ccncc3)nc3ccccc23)ccc1Br,23µM,i,-50,?,?,i
Cc1cc(C)c2nc(NC(=O)c3ccc(S(=O)(=O)N4CCCC4)cc3)sc2c1,i,nt,nt,nt,i,nt
CCC(C)Nc1nc(C)nc2c1oc1ccccc12 (stereo unspecified),18µM,i,i,?,16µM,i
Cc1cccc(-n2nnnc2S(C)(=O)=O)c1,1.2µM,nt,nt,nt,0.73µM,nt
N#Cc1ccc(C(C(=O)NC2CCCCC2)n2c(=O)c(-c3ccco3)nc3ccccc32)cc1 (stereo unspecified),15µM,i,?,nt,16µM,i
O=C(CSc1nc2ccccc2[nH]1)NC1CCCC1,i,i,i,?,i,i
CC(C)c1ccc(NC(=O)N2CCC(c3nc4ccccc4o3)CC2)cc1,21µM,i,i,i,18µM,i
CC(=O)Nc1ccc(N2C(=O)CC(Sc3nc4ccccc4s3)C2=O)cc1 (stereo unspecified),?,i,i,i,?,i
Cc1sc2nnn(CC(=O)N3CCN(C(=O)c4ccco4)CC3)c(=O)c2c1C,i,i[9.24 µM],i,nt,i,i
C=CCSc1nnc(CNC(=O)c2ccc(Cl)cc2)n1CC,i,i,-69,i,i,i
Cc1cccc(OCC(=O)N/N=C/c2cc([N+](=O)[O-])ccc2N2CCOCC2)c1,21µM,i,i,?,18µM,i
CC(C)(C)CC(=O)Nc1ccccc1N1CCN(c2ccc(F)cc2)CC1,?,i,i,i,?,i
CCNc1ncc2nc(-c3cc(F)cc(F)c3)c(=O)n(C3CC3)c2n1,i,nt,nt,nt,i,nt
O=C(O)c1cccc(NC(=S)NC(NC(=O)c2ccco2)C(Cl)(Cl)Cl)c1 (stereo unspecified),i,i,i,i,i,i
CC(C)CN1C(=O)CN(S(C)(=O)=O)CC1(C)C(=O)NC(C)C (stereo unspecified),i,i,i,nt,i,i
Cc1c(F)cccc1NC(=O)c1ccc2c(c1)CCN2S(C)(=O)=O,i,i,i,i,i,i
NC(=O)CSc1nnc(Cc2cccs2)n1C1CCCCC1,i,i,i,?,i,i
SMILES,DT40 TDP1 CPT,HT1080-NT tox,IL-1B inflam inh,ELG1 repair inh,TDP1 cell noCPT,HT1080 IDH1KD tx
O=S(=O)(Nc1cc(Cl)ccc1-n1cncn1)c1ccc(F)cc1,?,i,i,i,?,i
C=C1CC(COc2cc(=O)oc3ccccc23)(c2ccccc2)OC1=O (stereo unspecified),1.2µM,16µM,-117,nt,1.6µM,5.2µM
Cc1ccc(-c2csc3nc4cc(C(N)=O)ccc4c(=O)n23)cc1,i,?,i,i,i,i
COc1ccc(-c2nc3cncnc3n(-c3ccccc3)c2=O)cc1,i,nt,nt,nt,i,nt
COc1ccc(CNC(=O)c2nc(S(=O)(=O)Cc3ccccc3)ncc2Cl)cc1,1.3µM,?,-99,?,1.3µM,?
COc1ccccc1NC(=O)COC(=O)CN1C(=O)C(=O)c2ccccc21,8.2µM,i,i,i,?,i
COc1ccc(N2Cc3cccc(C(=O)Nc4cccc(F)c4)c3C2=O)cc1,i,nt,nt,nt,i,nt
S=C(NCCc1cccc(Cl)c1)NCc1ccccc1,nt,nt,nt,i,nt,nt
CC(C)c1nn2c(=O)cc(COC(=O)C3CCCCC3)nc2s1,i,nt,nt,nt,i,nt
COC(=O)CN1C(=O)Nc2ccc(Br)cc2C1c1ccccc1Cl (stereo unspecified),?,?,i,i,?,?
COc1ccc(N2CCN(CCCNC(=O)C3CCC(CNc4nc(=S)[nH]c5ccccc45)CC3)CC2)cc1 (stereo unspecified),?,i,i,?,23µM,i
COc1ccccc1NC(=O)Nc1cc(F)ccc1F,i,i,i,i,i,i
COc1ccccc1Cc1c(-c2cccc(Cl)c2)nc2c(C)cc(Br)cn12,?,i,i,nt,?,i
NC(=O)C1CCN(S(=O)(=O)c2cc3c(cc2Cl)NC(=O)CO3)CC1,i,nt,nt,nt,i,nt
O=C(c1cc(S(=O)(=O)N2CCCCC2)ccc1Cl)N1CCOCC1,i,i,i,i,i,i
CC(C)c1nc(-c2ccccc2)c(-c2ccccc2)[nH]1,?,i,i,i,21µM,i
CCCCn1c(CCCNC(=O)c2ccco2)nc2ccccc21,?,i,i,i,14.6µM,i
COc1cc(/C=C2\SC(N)=NC2=O)ccc1OCC(=O)Nc1ccc(C)cc1,1.5µM,i,-103,i,1.5µM,i
Cc1ccc2c(c1)NC(c1cccnc1)=NC(c1ccc(F)cc1)=N2,?,nt,nt,nt,5.8µM,nt
O=C(C[C@H]1CC[C@@H]2[C@H](COC[C@H](O)CN2C(=O)c2cnccn2)O1)NCc1ccc(Cl)cc1,i,i,i,nt,i,i
N#Cc1c(NCc2ccccc2)ccnc1Cl,?,i,i,nt,21µM,i
Cc1noc(C)c1S(=O)(=O)NCc1cccc(Cl)c1,i,i,i,i,i,i
Nc1nc2nc(-c3ccccc3)cc(C(F)(F)F)c2s1,?,i,-72.8,?,?,?
Cc1ccc(NC(=O)CCc2c(C)nn(-c3ccc(N4CCCCC4)nn3)c2C)cc1,?,i,i,?,i,i

# Screening data: PubChem, National Center for Advancing Translational Sciences (NCATS)
